Molecules are shown by their SMILES. Where a name gives a salt, the structure may show the parent alone. ± gives the standard deviation of the averaged measurements. The full ranking holds about 1,300 compounds; the median of “normalised cell viability” is about 1, and the lowest 2% start at about 0.15. What follows is part of a selection rich in the lowest values, with near analogues and random picks from the rest.

The assay deals with V-C8 + BRCA2 (BRCA2-proficient hamster cells). The assay can be described thus: normalised cell viability (fraction of plate median); higher = more viable cells (less toxic). As to conditions: 5 µM. A digest of the protocol:
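Hamster V-C8 cells with and without restored BRCA2 were exposed in 96-well plates to library drugs at 5 μM for 3 days (screen 1) or 6 days (screen 2). Cell viability was scored by resazurin assay, then median-plate normalised, averaging triplicate wells.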

`N=C(N)NCC1COC2(CCCCC2)O1` (stereo not given) [Guanadrel sulfate]: the normalised cell viability is, setting by setting: (treatment time: 3 days) 1.06 ± 0.038; (treatment time: 6 days) 1.03 ± 0.041.

As for `CC(C)(C)NC[C@H](O)c1ccc(O)c(CO)c1` [Levalbuterol hydrochloride], the normalised cell viability came to 0.965 ± 0.089 (treatment time: 3 days) and 1.004 ± 0.0069 (treatment time: 6 days).

For the molecule `COc1cccc2c1C(=O)c1c(O)c3c(c(O)c1C2=O)C[C@@](O)(C(=O)CO)C[C@@H]3O[C@H]1C[C@H](N)[C@H](O)[C@H](C)O1` [Doxorubicin hydrochloride], the normalised cell viability was 0.12 ± 0.0088 (treatment time: 3 days) and 0.122 ± 0.0099 (treatment time: 6 days).

For `O=C(CCCN1CCC(O)(c2ccc(Br)cc2)CC1)c1ccc(F)cc1` [Bromperidol], the normalised cell viability is, setting by setting: (treatment time: 3 days) 0.976 ± 0.027; (treatment time: 6 days) 0.979 ± 0.038.

In the case of `N=C(N)NC(=N)NCCc1ccccc1` [Phenformin hydrochloride], the normalised cell viability is, setting by setting: (treatment time: 3 days) 1.01 ± 0.029; (treatment time: 6 days) 0.9752 ± 0.0082.

With `CN(C)C(=O)C(CCN1CCC(O)(c2ccc(Cl)cc2)CC1)(c1ccccc1)c1ccccc1` [Loperamide hydrochloride], the normalised cell viability (treatment time: 3 days) stood at 0.687 ± 0.041 and the normalised cell viability (treatment time: 6 days) was 0.67 ± 0.057.

Take `O=C1[C@H](CC[C@H](O)c2ccc(F)cc2)[C@@H](c2ccc(O)cc2)N1c1ccc(F)cc1` [Ezetimibe]: the normalised cell viability stood at 1.03 ± 0.04 (treatment time: 3 days) and 1.08 ± 0.054 (treatment time: 6 days).

With `CCCC(=O)Nc1ccc(OCC(O)CNC(C)C)c(C(C)=O)c1` (stereo not given) [Acebutolol hydrochloride], the normalised cell viability by setting is: (treatment time: 3 days) 0.99 ± 0.034; (treatment time: 6 days) 1.04 ± 0.012.

Consider `CC[C@@H](CO)NCCN[C@@H](CC)CO` [Ethambutol dihydrochloride], for which the normalised cell viability reads like this: (treatment time: 3 days) 1.05 ± 0.058; (treatment time: 6 days) 1 ± 0.011.

On to `CCOC(=O)OC(C)OC1=C(C(=O)Nc2ccccn2)N(C)S(=O)(=O)c2ccccc21` (stereo not given) [Ampiroxicam], for which the normalised cell viability worked out at 1 ± 0.034 (treatment time: 3 days) and 0.994 ± 0.079 (treatment time: 6 days).

With `CN(C)CCC=C1c2ccccc2C=Cc2ccccc21` [Cyclobenzaprine hydrochloride], the normalised cell viability by setting is: (treatment time: 3 days) 1.06 ± 0.062; (treatment time: 6 days) 1.08 ± 0.034.

In the case of `Clc1ccc(COC(Cn2ccnc2)c2ccc(Cl)cc2Cl)cc1` (stereo not given) [Econazole nitrate], the normalised cell viability is, setting by setting: (treatment time: 3 days) 1 ± 0.025; (treatment time: 6 days) 1.04 ± 0.049.

For the molecule `C[C@@H]1CN(c2c(F)c(N)c3c(=O)c(C(=O)O)cn(C4CC4)c3c2F)C[C@H](C)N1` [Sparfloxacin], the normalised cell viability reads like this: (treatment time: 3 days) 1.027 ± 0.009; (treatment time: 6 days) 1.05 ± 0.056.

`C[C@@H]1C[C@H]2[C@@H]3C[C@H](F)C4=CC(=O)C=C[C@]4(C)[C@@]3(Cl)[C@@H](O)C[C@]2(C)[C@H]1C(=O)COC(=O)C(C)(C)C` [Clocortolone pivalate]: the normalised cell viability runs as follows: (treatment time: 3 days) 1.03 ± 0.27; (treatment time: 6 days) 0.899 ± 0.07.

For the molecule `CN(C/C=C/C#CC(C)(C)C)Cc1cccc2ccccc12` [Terbinafine], the normalised cell viability was found to be 0.206 ± 0.0049 (treatment time: 3 days) and 0.339 ± 0.031 (treatment time: 6 days).

Turning to `Cn1cnc([N+](=O)[O-])c1Sc1ncnc2[nH]cnc12` [Azathioprine], the normalised cell viability reads like this: (treatment time: 3 days) 0.93 ± 0.032; (treatment time: 6 days) 0.93 ± 0.045.

For `CC(C)/N=c1\cc2n(-c3ccc(Cl)cc3)c3ccccc3nc-2cc1Nc1ccc(Cl)cc1` [Clofazimine], the normalised cell viability (treatment time: 3 days) came to 0.274 ± 0.021 and the normalised cell viability (treatment time: 6 days) was 0.346 ± 0.037.

For the molecule `O=C1c2cccc(O)c2C(=O)c2c(O)cccc21` [1,8-Dihydroxyanthraquinone], the normalised cell viability was 0.853 ± 0.051 (treatment time: 3 days) and 0.914 ± 0.076 (treatment time: 6 days).

Consider `COc1ccc(NS(=O)(=O)c2ccc(N)cc2)nn1` [Sulfamethoxypyridazine], for which the normalised cell viability was determined as 0.879 ± 0.062 (treatment time: 3 days) and 0.892 ± 0.069 (treatment time: 6 days).

On to `Cc1ccc(Cl)c(Nc2ccccc2C(=O)O)c1Cl` [Meclofenamic acid sodium salt monohydrate], for which the normalised cell viability came to 1.02 ± 0.068 (treatment time: 3 days) and 1.08 ± 0.084 (treatment time: 6 days).

As to `Cc1cn[nH]c1` [Fomepizole], the normalised cell viability reads like this: (treatment time: 3 days) 1.07 ± 0.021; (treatment time: 6 days) 0.9639 ± 0.0076.

On to `CCN(CC)CCCC(C)Nc1c2ccc(Cl)cc2nc2ccc(OC)cc12` (stereo not given) [Quinacrine dihydrochloride dihydrate], for which the normalised cell viability turned out to be 0.133 ± 0.0038 (treatment time: 3 days) and 0.107 ± 0.0083 (treatment time: 6 days).

Turning to `CCCCCNC(=N)N/N=C/c1c[nH]c2ccc(OC)cc12` [Tegaserod maleate], the normalised cell viability runs as follows: (treatment time: 3 days) 0.1362 ± 0.0013; (treatment time: 6 days) 0.155 ± 0.022.

With `NS(=O)(=O)c1cc(Cl)c(Cl)c(S(N)(=O)=O)c1` [Dichlorphenamide], the normalised cell viability turned out to be 1.09 ± 0.05 (treatment time: 3 days) and 0.961 ± 0.035 (treatment time: 6 days).

With `CCCCCN(CCCCC)C(=O)C(CCC(=O)O)NC(=O)c1ccc(Cl)c(Cl)c1` (stereo not given) [Lorglumide sodium salt], the normalised cell viability was 1 ± 0.032 (treatment time: 3 days) and 1.04 ± 0.015 (treatment time: 6 days).

Consider `CN(C)CCOc1ccc(/C(=C(/CCCl)c2ccccc2)c2ccccc2)cc1` [Toremifene], for which the normalised cell viability is, setting by setting: (treatment time: 3 days) 0.822 ± 0.058; (treatment time: 6 days) 0.891 ± 0.027.

On to `CC(C)n1c(/C=C/C(O)CC(O)CC(=O)O)c(-c2ccc(F)cc2)c2ccccc21` (stereo not given) [Fluvastatin sodium salt], for which the normalised cell viability runs as follows: (treatment time: 3 days) 0.134 ± 0.0077; (treatment time: 6 days) 0.155 ± 0.013.

For `CC[C@H](c1ccc(O)cc1)[C@@H](CC)c1ccc(O)cc1` [Hexestrol], the normalised cell viability is, setting by setting: (treatment time: 3 days) 0.9735 ± 0.0097; (treatment time: 6 days) 0.944 ± 0.19.

Consider `CC(C)COCC(CN(Cc1ccccc1)c1ccccc1)N1CCCC1` (stereo not given) [Bepridil hydrochloride], for which the normalised cell viability (treatment time: 3 days) worked out at 0.938 ± 0.069 and the normalised cell viability (treatment time: 6 days) is 0.828 ± 0.035.

Take `CN(C)CCN(Cc1cccs1)c1ccccn1` [Methapyrilene hydrochloride]: the normalised cell viability (treatment time: 3 days) is 1.12 ± 0.021 and the normalised cell viability (treatment time: 6 days) is 1.04 ± 0.042.

For `COC(=O)C1=C(C)NC(C)=C(C(=O)OC(C)C)C1c1cccc2nonc12` (stereo not given) [Isradipine], the normalised cell viability was determined as 1.02 ± 0.032 (treatment time: 3 days) and 0.9264 ± 0.0066 (treatment time: 6 days).

As to `CC(=O)Oc1cccc2c1C(=O)c1c(OC(C)=O)cc(C(=O)O)cc1C2=O` [Diacerein], the normalised cell viability reads like this: (treatment time: 3 days) 0.749 ± 0.038; (treatment time: 6 days) 0.796 ± 0.027.

In the case of `COC(=O)Nc1nc2cc(C(=O)c3ccccc3)ccc2[nH]1` [Mebendazole], the normalised cell viability was 0.163 ± 0.013 (treatment time: 3 days) and 0.151 ± 0.0072 (treatment time: 6 days).

On to `O=C(Oc1cccc2cccnc12)c1ccccc1` [Benzoxiquine], for which the normalised cell viability by setting is: (treatment time: 3 days) 0.791 ± 0.052; (treatment time: 6 days) 0.738 ± 0.056.

Turning to `CCN(CC)CCN[C@@H](C(=O)OCCC(C)C)c1ccccc1` [Camylofine chlorhydrate], the normalised cell viability by setting is: (treatment time: 3 days) 0.957 ± 0.014; (treatment time: 6 days) 0.998 ± 0.096.

For `CCCCCCC[N+](CC)(CC)CCCCc1ccc(Cl)cc1` [Clofilium tosylate], the normalised cell viability by setting is: (treatment time: 3 days) 0.897 ± 0.063; (treatment time: 6 days) 0.935 ± 0.094.

In the case of `CO/N=C(\C(=O)N[C@@H]1C(=O)N2C(C(=O)OC(C)OC(C)=O)=C(COC(N)=O)CS[C@H]12)c1ccco1` (stereo partly drawn) [Cefuroxime axetil], the normalised cell viability (treatment time: 3 days) is 1.01 ± 0.057 and the normalised cell viability (treatment time: 6 days) is 1.04 ± 0.12.

For `CC=CC1=C(C(=O)O)N2C(=O)[C@@H](NC(=O)[C@H](N)c3ccc(O)cc3)[C@H]2SC1` [Cefprozil], the normalised cell viability runs as follows: (treatment time: 3 days) 0.951 ± 0.071; (treatment time: 6 days) 0.908 ± 0.072.

Regarding `CN(C)CCC[C@@]1(c2ccc(F)cc2)OCc2cc(C#N)ccc21` [Escitalopram], the normalised cell viability (treatment time: 3 days) was 1.1 ± 0.041 and the normalised cell viability (treatment time: 6 days) amounted to 1.01 ± 0.067.

For the molecule `O=C1Cc2cc(CCN3CCN(c4nsc5ccccc45)CC3)c(Cl)cc2N1` [Ziprasidone  Hydrochloride], the normalised cell viability is, setting by setting: (treatment time: 3 days) 0.206 ± 0.016; (treatment time: 6 days) 0.23 ± 0.013.

On to `C[N+](C)(C)CCOC(N)=O` [Carbachol], for which the normalised cell viability by setting is: (treatment time: 3 days) 0.953 ± 0.043; (treatment time: 6 days) 1.01 ± 0.036.

On to `CCOC(=O)/C=C(C)/C=C/C=C(C)/C=C/c1c(C)cc(OC)c(C)c1C` [Etretinate], for which the normalised cell viability (treatment time: 3 days) stood at 1.01 ± 0.043 and the normalised cell viability (treatment time: 6 days) stood at 1.13 ± 0.071.

For the molecule `Cn1c(=O)c2c(ncn2C)n(C)c1=O` [Caffeine], the normalised cell viability by setting is: (treatment time: 3 days) 0.998 ± 0.053; (treatment time: 6 days) 0.996 ± 0.057.

On to `CC(C)Oc1ccc2c(=O)c(-c3ccccc3)coc2c1` [Ipriflavone], for which the normalised cell viability reads like this: (treatment time: 3 days) 0.993 ± 0.029; (treatment time: 6 days) 1.08 ± 0.11.

In the case of `CCOC(=O)[N-]c1c[n+](N2CCOCC2)no1` [Molsidomine], the normalised cell viability is, setting by setting: (treatment time: 3 days) 1.04 ± 0.05; (treatment time: 6 days) 1.1 ± 0.028.

The values above are taken from the supplement of paper PMC6609913.
